From PubChem BioAssay (NCATS)
Results filed as inconclusive are left out. Where a call stands in place of a potency, no number is given. Calls of active or inactive are those of the source. Calls follow the shape of the dose curve; as a rule, active = well fitted curve in the direction sought with a large enough effect; inconclusive = small, poorly fitted or top-dose-only effect, or another doubt; inactive = no such curve, though single readings can be large; an effect the other way counts as inactive or inconclusive.

Assays:
[1] = Confirmatory screen GU Rhodamine qHTS for Zika virus inhibitors qHTS (AID 1347157); also: nearly all actives have a fitted effect of over 70% in size; also: potency is read from the fitted curve at half-maximal effect
Procedure, shortened: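 Percent inhibition came from the 15-min rise in Rhodamine110 fluorescence (1.5 microM substrate, ~15% conversion), normalized to no-inhibitor and no-enzyme wells and Hill-fitted. Unlinked protease, 25 nM, pH 8.0 Tris buffer; compounds up to 114 microM, 15-min preincubation.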

[2] = Confirmatory screen NINDS Rhodamine qHTS for Zika virus inhibitors (AID 1347161); also: nearly all actives have a fitted effect of over 60% in size; also: potency is read from the fitted curve at half-maximal effect
Procedure, shortened: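 Percent inhibition, normalized to uninhibited and enzyme-free controls, is fitted to a 4-parameter Hill equation. Fluorescence change comes from a 15-min cleavage of 1.5 microM bis-peptide Rhodamine110 substrate by 25 nM linked NS2B-NS3 at room temperature.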

[3] = Tertiary RLuc qRT-PCR qHTS assay for Zika virus inhibitors (AID 1347169); also: top concentration of the series differs between compounds; nearly all actives have a fitted effect of over 55% in size
Procedure, shortened: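 Vero, 1,000 cells/well, o/n 37 C; cpd pinned in DMSO; ZIKV-RLuc Cambodian, MOI 1-2, 48-72 h 37 C; live-cell RLuc substrate, lum read at 1-1.5 h.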

[4] = ZIKV-mCherry secondary qHTS for Zika virus inhibitors (AID 1347158); also: top concentration of the series differs between compounds
Procedure, shortened: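 Compounds were tested in Vero monkey kidney cells infected with recombinant mCherry-expressing Zika virus at MOI 1 for 48-72 h at 37 °C. Fixed cells were nuclear-stained and imaged, and infection rate was taken as the fraction of mCherry-positive cells.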

[5] = tested on: Zika virus NS2B-NS3 protease (linked); assay: 384 well plate NINDS AMC confirmatory qHTS for Zika virus inhibitors (AID 1347163); also: potency is read from the fitted curve at half-maximal effect; nearly all actives have a fitted effect of over 50% in size
Procedure, shortened: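 Fluorescence at 355/460 nm was read after 25 minutes of cleavage of 30 microM Ac-VKTGKR-AMC at room temperature, in the dark. Before substrate addition, compounds (up to 1 mM final) sat ~15 minutes with 5, 30 or 60 nM linked protease. Signals were normalized to no-enzyme and no-inhibitor wells.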

[6] = tested on: Zika virus NS2B-NS3 protease (linked construct); assay: 384 well plate NINDS Rhodamine confirmatory qHTS for Zika virus inhibitors (AID 1347164);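 also: fluorescence from protease cleavage of Ac-LKRR-rhodamine 110 substrate; potency is read from the fitted curve at half-maximal effect; nearly all actives have a fitted effect of over 65% in size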
Procedure, shortened: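 Enzyme (final 5/30/60 nM) + cpd (DMSO), ~15 min; add Ac-LKRR-Rd 10 microM final; 25 min RT, dark; FI ex 485/em 538; normalized to no-enzyme, no-inhibitor ctrls; aprotinin intraplate ctrl.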

Row | Compound | Potency [1] | Potency [2] | Potency [3] | Potency [4] | Potency [5] | Potency [6]
1 | CC(Oc1ccccc1)C(=O)Nc1ccc(C(=O)OCc2cc(=O)n3nc(C(C)C)sc3n2)cc1 (stereo not given) | inactive | inactive | – | – | – | –
2 | O=C(Nc1ccc(C(=O)OCc2cc(=O)n3c4c(sc3n2)CCCC4)cc1)c1cccc(F)c1 | inactive | inactive | – | – | – | –
3 | CCCCOC(=O)c1ccc(NC(=O)c2ccc3c(c2)CCN3S(=O)(=O)c2ccccc2)cc1 | inactive | inactive | inactive | – | – | –
4 | CCOC(=O)c1ccc(NC(=O)c2nc(SCc3ccccc3F)ncc2Cl)cc1 | inactive | inactive | – | – | – | –
5 | CC(C)(C)c1ccc(S(=O)(=O)c2cnc(SCC(=O)Nc3ccc4c(c3)OCCO4)[nH]c2=O)cc1 | 7.08 µM (active) | 6.31 µM (active) | inactive | inactive | 316 µM (active) | 31.6 µM (active)
6 | O=C(Nc1ccccc1C(=O)OCc1cc(=O)n2nc(C3CC3)sc2n1)c1cccc(Cl)c1 | inactive | inactive | – | – | – | –
7 | CC(=O)Nc1ccc(S(=O)(=O)O)c2cc(S(=O)(=O)O)c(N=Nc3ccc(N=Nc4ccc(S(=O)(=O)O)cc4)c4ccc(S(=O)(=O)O)cc34)c(O)c12 | 6.31 µM (active) | 2.51 µM (active) | inactive | – | 22.4 µM (active) | 3.98 µM (active)
8 | Cc1c(C2(c3cc(C(C)C)c(O)c(Br)c3C)OS(=O)(=O)c3ccccc32)cc(C(C)C)c(O)c1Br | 5.01 µM (active) | 5.62 µM (active) | – | inactive | 126 µM (active) | 17.8 µM (active)
9 | O=C(Nc1cccc(C(=O)OCc2cc(=O)n3nc(C4CC4)sc3n2)c1)c1cccc(F)c1 | 50.1 µM (active) | – | inactive | inactive | – | 17.8 µM (active)
10 | CC(C)c1ccc(NC(=O)c2ccc3c(O)c(S(=O)(=O)c4ccccc4)c(=O)[nH]c3c2)cc1 | 17.8 µM (active) | 3.98 µM (active) | – | inactive | 282 µM (active) | 28.2 µM (active)
11 | CC(C)c1ccc(Nc2sc(C(=O)c3ccccc3)c(N)c2S(=O)(=O)c2ccccc2)cc1 | inactive | inactive | inactive | – | – | –
12 | CCOC(=O)c1ccccc1NC(=O)CSc1ccc(-c2sc(-c3ccccc3)nc2C)nn1 | inactive | inactive | – | – | – | –
13 | Cc1ccc(NC(=O)c2ccc3c(O)c(S(=O)(=O)c4ccccc4)c(=O)[nH]c3c2)cc1Cl | 8.91 µM (active) | 6.31 µM (active) | inactive | inactive | 282 µM (active) | 44.7 µM (active)
14 | O=C(OCC#CCSc1nnc(-c2cccc3ccccc23)o1)c1ccc(C(F)(F)F)cc1 | inactive | inactive | inactive | – | – | –
15 | Cc1ccc(-c2cc(C(F)(F)F)c(C#N)c(SCC(=O)O)n2)cc1 | 44.7 µM (active) | 44.7 µM (active) | – | inactive | 141 µM (active) | 126 µM (active)
